# Measured values from publication PMC7862700, “An all-to-all approach to the identification of sequence-specific readers for epigenetic DNA modifications on cytosine”.
# Columns and labels:
# Test in all cases: DAPPL (digital affinity profiling via proximity ligation, sequencing); 10 mM Tris-HCl pH 7.5, 50 mM NaCl, 1 mM DTT, 4% glycerol, room temperature, 30 min; GST-TFs on glutathione beads, 16-mer random dsDNA library, 0.1% formaldehyde crosslink after washing; high values mean tight binding
# [1] = molecular target: T1, FLI1 (Homo sapiens, UniProt Q01543 1-452); conditions: protein: recombinant; tags: N-terminal GST; dsDNA, one strand shown
# T1 sequence: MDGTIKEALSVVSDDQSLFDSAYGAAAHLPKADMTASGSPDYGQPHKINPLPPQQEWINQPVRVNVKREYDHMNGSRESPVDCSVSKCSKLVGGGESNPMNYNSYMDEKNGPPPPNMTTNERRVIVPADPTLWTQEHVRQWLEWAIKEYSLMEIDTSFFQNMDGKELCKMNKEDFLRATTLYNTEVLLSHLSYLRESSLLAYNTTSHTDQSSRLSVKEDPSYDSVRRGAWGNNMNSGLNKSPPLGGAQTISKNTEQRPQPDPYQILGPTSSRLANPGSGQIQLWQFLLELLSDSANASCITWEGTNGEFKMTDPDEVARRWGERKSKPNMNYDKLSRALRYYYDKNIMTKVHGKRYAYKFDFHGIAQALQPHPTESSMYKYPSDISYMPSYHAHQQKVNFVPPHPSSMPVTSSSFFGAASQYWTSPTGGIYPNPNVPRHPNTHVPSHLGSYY
# In short: (§1)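 A tag-only sample was pooled with DNA-barcoded human transcription factors that had been expressed in yeast as GST fusions and captured on glutathione beads. The pools were incubated for 30 min at room temperature with 200 nmole of a random double-stranded 16-mer DNA library in Tris/NaCl/DTT/glycerol buffer, then washed, crosslinked with 0.1% formaldehyde, proximity-ligated (BsaI/T4 ligase, 1 h, 37 °C), PCR-amplified and sequenced on an Illumina NextSeq500. Binding signal is each hexamer's read frequency for a factor divided by its frequency for the tag-only sample.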
# [2] = molecular target: T2, ELK1 (Homo sapiens, UniProt P19419 1-428); conditions: protein: recombinant; tags: N-terminal GST; dsDNA, one strand shown
# T2 sequence: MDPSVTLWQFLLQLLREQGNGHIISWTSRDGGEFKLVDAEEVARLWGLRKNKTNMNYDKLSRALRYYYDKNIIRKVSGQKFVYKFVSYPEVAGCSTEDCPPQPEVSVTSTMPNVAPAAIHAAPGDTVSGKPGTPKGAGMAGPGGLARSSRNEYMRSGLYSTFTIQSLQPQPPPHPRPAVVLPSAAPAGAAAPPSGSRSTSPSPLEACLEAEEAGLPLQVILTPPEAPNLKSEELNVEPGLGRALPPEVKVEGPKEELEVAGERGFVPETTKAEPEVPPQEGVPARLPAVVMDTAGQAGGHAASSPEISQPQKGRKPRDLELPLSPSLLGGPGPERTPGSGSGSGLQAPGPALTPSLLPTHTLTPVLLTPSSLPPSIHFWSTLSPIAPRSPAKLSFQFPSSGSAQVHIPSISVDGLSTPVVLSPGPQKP
# In short: as §1
# [3] = molecular target: T3, GABPA (Homo sapiens, UniProt Q06546 1-454); conditions: protein: recombinant; tags: N-terminal GST; dsDNA, one strand shown
# T3 sequence: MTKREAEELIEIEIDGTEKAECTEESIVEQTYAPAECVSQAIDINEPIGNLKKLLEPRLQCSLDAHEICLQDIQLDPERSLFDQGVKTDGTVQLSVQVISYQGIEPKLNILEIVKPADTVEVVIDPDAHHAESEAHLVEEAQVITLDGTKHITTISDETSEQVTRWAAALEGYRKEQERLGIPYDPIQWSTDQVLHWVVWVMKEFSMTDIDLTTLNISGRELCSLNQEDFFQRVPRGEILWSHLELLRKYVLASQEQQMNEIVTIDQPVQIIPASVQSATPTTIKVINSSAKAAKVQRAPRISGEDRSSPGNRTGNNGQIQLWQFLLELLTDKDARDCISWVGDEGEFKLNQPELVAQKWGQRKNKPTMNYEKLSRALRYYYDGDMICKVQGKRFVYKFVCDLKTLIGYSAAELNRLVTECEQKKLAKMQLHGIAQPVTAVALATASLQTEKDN
# In short: as §1
# [4] = molecular target: T4, ERG (Homo sapiens, UniProt P11308 1-479); conditions: protein: recombinant; tags: N-terminal GST; dsDNA, one strand shown
# T4 sequence: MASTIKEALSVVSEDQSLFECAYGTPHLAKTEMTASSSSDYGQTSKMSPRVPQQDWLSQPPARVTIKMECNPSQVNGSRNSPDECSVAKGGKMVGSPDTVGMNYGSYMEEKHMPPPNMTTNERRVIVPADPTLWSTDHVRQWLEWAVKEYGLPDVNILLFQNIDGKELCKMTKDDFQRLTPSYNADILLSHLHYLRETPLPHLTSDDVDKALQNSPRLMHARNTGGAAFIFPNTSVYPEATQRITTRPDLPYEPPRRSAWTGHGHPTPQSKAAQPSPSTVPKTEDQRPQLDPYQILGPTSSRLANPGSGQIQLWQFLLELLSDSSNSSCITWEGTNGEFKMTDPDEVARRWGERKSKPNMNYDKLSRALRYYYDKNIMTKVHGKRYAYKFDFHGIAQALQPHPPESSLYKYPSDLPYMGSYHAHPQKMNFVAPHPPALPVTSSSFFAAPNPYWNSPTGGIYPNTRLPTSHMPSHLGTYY
# In short: as §1
# [5] = molecular target: ELF1 (Homo sapiens, UniProt P32519 1-619); conditions: protein: recombinant; tags: N-terminal GST; dsDNA, one strand shown
# In short: as §1
# [6] = molecular target: T5, EHF (Homo sapiens, UniProt Q9NZC4 1-300); conditions: protein: recombinant; tags: N-terminal GST; dsDNA, one strand shown
# T5 sequence: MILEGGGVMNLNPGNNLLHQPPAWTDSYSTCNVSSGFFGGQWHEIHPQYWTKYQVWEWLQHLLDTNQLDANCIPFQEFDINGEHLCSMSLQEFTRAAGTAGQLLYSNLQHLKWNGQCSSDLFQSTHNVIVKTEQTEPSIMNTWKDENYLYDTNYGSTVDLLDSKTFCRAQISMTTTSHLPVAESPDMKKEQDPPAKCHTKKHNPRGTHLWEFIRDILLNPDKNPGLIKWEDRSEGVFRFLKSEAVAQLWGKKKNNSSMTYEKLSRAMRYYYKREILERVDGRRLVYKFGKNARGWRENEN
# In short: as §1
# [7] = molecular target: SPI1 (Homo sapiens, UniProt P17947 1-270); conditions: protein: recombinant; tags: N-terminal GST; dsDNA, one strand shown
# In short: as §1
# [8] = molecular target: SPIB (Homo sapiens, UniProt Q01892 1-262); conditions: protein: recombinant; tags: N-terminal GST; dsDNA, one strand shown
# In short: as §1
# [9] = molecular target: T6, ELK3 (Homo sapiens, UniProt P41970 1-407); conditions: protein: recombinant; tags: N-terminal GST; dsDNA, one strand shown
# T6 sequence: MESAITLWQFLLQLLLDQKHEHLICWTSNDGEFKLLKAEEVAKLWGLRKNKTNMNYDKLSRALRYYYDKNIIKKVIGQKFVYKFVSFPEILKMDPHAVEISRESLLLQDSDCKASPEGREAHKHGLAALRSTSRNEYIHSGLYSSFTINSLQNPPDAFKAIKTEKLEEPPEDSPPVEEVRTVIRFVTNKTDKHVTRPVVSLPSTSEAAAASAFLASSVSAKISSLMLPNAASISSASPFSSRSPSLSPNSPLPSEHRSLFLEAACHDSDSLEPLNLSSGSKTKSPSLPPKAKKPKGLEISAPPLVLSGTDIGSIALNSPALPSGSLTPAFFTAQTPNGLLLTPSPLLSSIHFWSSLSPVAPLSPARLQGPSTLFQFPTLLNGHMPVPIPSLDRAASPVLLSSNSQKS
# In short: as §1
# [10] = molecular target: T7, FEV (Homo sapiens, UniProt Q99581 1-238); conditions: protein: recombinant; tags: N-terminal GST; dsDNA, one strand shown
# T7 sequence: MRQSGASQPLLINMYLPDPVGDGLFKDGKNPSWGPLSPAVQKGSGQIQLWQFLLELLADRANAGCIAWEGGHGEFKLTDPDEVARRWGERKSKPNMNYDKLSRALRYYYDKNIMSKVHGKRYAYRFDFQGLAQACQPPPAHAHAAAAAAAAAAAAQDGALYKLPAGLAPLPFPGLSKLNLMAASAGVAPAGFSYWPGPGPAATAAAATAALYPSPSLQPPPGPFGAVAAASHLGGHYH
# In short: as §1
# [11] = molecular target: ETV5 (Homo sapiens, UniProt P41161 1-510); conditions: protein: recombinant; tags: N-terminal GST; dsDNA, one strand shown
# In short: as §1
# [12] = molecular target: HSF1 (Homo sapiens, UniProt Q00613 1-529); conditions: protein: recombinant; tags: N-terminal GST; chain copies: 3; dsDNA, one strand shown
# In short: as §1
# [13] = molecular target: T8, SPIC (Homo sapiens, UniProt Q8N5J4 1-248); conditions: protein: recombinant; tags: N-terminal GST; dsDNA, one strand shown
# T8 sequence: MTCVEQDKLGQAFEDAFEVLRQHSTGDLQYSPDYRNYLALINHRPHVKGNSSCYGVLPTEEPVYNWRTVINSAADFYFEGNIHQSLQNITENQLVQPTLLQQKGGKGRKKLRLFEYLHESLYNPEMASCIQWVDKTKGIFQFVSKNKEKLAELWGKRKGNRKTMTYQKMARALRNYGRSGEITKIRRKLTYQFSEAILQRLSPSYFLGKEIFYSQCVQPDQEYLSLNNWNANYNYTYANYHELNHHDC
# In short: as §1
# [14] = molecular target: ELF4 (Homo sapiens, UniProt Q99607 1-663); conditions: protein: recombinant; tags: N-terminal GST; dsDNA, one strand shown
# In short: as §1
# [15] = molecular target: T9, ETV2 (Homo sapiens, UniProt O00321 1-342); conditions: protein: recombinant; tags: N-terminal GST; dsDNA, one strand shown
# T9 sequence: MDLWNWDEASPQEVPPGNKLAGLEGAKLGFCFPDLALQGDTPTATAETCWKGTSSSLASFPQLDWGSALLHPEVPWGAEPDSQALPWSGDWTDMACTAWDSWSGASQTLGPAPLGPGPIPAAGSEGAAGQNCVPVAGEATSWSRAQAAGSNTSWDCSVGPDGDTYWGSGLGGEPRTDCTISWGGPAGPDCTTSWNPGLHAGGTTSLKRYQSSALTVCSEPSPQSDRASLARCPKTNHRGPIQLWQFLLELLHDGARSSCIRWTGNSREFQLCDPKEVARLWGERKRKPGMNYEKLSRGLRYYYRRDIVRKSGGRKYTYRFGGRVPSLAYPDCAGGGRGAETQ
# In short: as §1
# [16] = molecular target: CRX (Homo sapiens, UniProt O43186 1-299); conditions: protein: recombinant; tags: N-terminal GST; dsDNA, one strand shown
# In short: as §1
# [17] = molecular target: ETV1 (Homo sapiens, UniProt P50549 1-477); conditions: protein: recombinant; tags: N-terminal GST; dsDNA, one strand shown
# In short: as §1
# ETV1, sequence (P50549 whole entry): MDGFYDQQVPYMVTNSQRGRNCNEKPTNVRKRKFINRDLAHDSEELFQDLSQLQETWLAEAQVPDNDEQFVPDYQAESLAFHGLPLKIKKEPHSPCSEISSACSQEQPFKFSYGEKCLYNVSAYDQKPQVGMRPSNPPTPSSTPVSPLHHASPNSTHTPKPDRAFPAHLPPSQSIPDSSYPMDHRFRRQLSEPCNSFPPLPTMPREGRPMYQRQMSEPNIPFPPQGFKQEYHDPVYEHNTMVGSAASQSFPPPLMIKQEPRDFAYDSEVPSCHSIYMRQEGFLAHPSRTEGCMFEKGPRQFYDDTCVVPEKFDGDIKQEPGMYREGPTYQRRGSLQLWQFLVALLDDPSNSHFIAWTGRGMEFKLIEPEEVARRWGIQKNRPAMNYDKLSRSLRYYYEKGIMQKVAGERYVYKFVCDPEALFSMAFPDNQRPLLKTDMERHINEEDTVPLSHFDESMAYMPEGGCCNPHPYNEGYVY
# ELF4, sequence (Q99607 whole entry): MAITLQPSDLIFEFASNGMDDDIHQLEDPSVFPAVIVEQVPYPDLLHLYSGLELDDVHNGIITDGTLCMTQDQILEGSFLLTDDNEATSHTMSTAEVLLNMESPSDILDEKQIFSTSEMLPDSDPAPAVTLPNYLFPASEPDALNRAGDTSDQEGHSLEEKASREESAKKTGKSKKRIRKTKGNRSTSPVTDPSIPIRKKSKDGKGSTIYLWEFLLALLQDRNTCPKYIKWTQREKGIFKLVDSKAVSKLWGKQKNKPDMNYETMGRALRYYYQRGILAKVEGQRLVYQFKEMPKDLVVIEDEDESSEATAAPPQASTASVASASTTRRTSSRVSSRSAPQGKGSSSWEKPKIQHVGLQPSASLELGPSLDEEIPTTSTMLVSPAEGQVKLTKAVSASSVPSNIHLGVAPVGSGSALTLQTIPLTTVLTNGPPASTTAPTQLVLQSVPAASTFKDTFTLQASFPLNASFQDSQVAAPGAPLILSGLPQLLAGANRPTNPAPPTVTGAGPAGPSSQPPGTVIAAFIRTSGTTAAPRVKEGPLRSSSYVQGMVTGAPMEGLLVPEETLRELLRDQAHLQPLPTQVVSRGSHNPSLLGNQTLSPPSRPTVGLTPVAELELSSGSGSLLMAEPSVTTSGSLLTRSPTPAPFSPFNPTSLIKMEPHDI
# CRX, sequence (O43186 whole entry): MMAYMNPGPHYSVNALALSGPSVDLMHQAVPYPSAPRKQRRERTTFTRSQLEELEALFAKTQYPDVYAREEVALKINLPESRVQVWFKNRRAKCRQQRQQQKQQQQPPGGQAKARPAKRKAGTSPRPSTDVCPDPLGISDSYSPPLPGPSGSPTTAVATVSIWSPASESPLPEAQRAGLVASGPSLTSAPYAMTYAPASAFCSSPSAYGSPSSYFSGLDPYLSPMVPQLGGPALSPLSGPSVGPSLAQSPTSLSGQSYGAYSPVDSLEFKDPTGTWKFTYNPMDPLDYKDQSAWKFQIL
# HSF1, sequence (Q00613 whole entry): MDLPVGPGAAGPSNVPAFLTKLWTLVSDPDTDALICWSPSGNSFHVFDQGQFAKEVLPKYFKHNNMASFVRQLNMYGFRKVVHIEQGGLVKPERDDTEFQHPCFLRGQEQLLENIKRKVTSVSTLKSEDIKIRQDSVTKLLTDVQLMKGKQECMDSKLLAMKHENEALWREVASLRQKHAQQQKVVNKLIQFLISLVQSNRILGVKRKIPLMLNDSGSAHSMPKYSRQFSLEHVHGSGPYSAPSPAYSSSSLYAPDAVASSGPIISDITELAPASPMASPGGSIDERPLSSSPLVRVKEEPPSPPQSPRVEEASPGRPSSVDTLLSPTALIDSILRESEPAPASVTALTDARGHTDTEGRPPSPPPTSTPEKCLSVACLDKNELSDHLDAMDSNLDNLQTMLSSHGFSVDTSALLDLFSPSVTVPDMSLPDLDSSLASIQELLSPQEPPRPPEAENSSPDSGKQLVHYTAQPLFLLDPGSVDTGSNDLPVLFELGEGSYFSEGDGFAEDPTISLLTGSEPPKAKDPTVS
# ELF1, sequence (P32519 whole entry): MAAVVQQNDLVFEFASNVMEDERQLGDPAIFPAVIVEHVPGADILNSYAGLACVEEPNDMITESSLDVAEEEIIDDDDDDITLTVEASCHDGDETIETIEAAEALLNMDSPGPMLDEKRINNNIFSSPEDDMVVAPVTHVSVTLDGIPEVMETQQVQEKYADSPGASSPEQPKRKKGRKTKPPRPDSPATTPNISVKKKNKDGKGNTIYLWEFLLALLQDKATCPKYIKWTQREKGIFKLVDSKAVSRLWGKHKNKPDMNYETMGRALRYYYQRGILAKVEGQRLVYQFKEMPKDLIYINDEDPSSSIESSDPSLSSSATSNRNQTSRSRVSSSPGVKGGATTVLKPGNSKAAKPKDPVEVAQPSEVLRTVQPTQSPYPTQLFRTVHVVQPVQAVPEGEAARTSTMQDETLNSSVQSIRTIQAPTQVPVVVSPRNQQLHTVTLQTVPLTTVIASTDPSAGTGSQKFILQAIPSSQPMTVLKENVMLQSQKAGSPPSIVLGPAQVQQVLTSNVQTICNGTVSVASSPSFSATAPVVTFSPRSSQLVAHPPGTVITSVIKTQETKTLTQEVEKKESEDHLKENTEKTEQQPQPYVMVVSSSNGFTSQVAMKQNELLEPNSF
# SPIB, sequence (Q01892 whole entry): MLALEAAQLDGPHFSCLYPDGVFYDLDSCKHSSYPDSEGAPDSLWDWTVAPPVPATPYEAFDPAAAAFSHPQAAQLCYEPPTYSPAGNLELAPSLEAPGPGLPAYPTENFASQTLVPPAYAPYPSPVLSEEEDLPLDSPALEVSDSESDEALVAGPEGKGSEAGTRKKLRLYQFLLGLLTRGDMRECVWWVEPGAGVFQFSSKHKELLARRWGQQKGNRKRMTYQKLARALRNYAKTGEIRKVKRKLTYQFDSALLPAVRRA
# ETV5, sequence (P41161 whole entry): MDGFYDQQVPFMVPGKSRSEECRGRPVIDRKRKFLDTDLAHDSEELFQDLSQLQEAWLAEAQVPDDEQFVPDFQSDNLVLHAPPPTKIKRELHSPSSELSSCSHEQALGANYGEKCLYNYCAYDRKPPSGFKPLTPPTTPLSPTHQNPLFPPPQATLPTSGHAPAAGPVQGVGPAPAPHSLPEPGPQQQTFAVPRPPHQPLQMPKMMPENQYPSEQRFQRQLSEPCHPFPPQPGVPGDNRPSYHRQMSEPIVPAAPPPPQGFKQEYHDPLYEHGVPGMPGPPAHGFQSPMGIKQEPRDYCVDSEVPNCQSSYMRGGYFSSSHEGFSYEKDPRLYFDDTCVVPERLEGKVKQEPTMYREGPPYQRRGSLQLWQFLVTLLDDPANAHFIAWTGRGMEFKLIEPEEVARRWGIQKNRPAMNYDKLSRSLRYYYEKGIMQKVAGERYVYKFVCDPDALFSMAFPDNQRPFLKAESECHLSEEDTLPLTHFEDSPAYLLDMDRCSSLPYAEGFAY
sequence,measurement,setting,value
CGAGCT,binding signal,[1],"1.02 fold enrichment (6-mer frequency, TF over GST control)"
same,binding signal,[2],"1.02 fold enrichment (6-mer frequency, TF over GST control)"
same,binding signal,[3],"1.09 fold enrichment (6-mer frequency, TF over GST control)"
same,binding signal,[4],"1.04 fold enrichment (6-mer frequency, TF over GST control)"
same,binding signal,[5],"1.06 fold enrichment (6-mer frequency, TF over GST control)"
same,binding signal,[6],"1.13 fold enrichment (6-mer frequency, TF over GST control)"
same,binding signal,[7],"1.03 fold enrichment (6-mer frequency, TF over GST control)"
same,binding signal,[8],"1.04 fold enrichment (6-mer frequency, TF over GST control)"
same,binding signal,[9],"1.06 fold enrichment (6-mer frequency, TF over GST control)"
same,binding signal,[10],"1.03 fold enrichment (6-mer frequency, TF over GST control)"
same,binding signal,[11],"1.01 fold enrichment (6-mer frequency, TF over GST control)"
same,binding signal,[12],"1.24 fold enrichment (6-mer frequency, TF over GST control)"
same,binding signal,[13],"1.25 fold enrichment (6-mer frequency, TF over GST control)"
same,binding signal,[14],"1.07 fold enrichment (6-mer frequency, TF over GST control)"
same,binding signal,[15],"1.05 fold enrichment (6-mer frequency, TF over GST control)"
same,binding signal,[16],"1.04 fold enrichment (6-mer frequency, TF over GST control)"
same,binding signal,[17],"1.15 fold enrichment (6-mer frequency, TF over GST control)"
